# Reference: PubChem BioAssay (EPA / NIEHS)
# Inconclusive results are not listed. Active and inactive are the calls of the source. How the source made its calls, unless noted: active means hit-call score of the fitted dose curve at least 0.9, where 1 is the maximum; inactive means score below 0.9.
# What was measured:
# [1] = molecular target: CCAAT/enhancer-binding protein beta (Homo sapiens) (UniProt P17676); test: ATG_C_EBP_CIS: Attagene CIS-FACTORIAL HepG2 Assay for human CCAAT/Enhancer Binding Protein (C/EBP) beta (AID 2282927); conditions: HepG2 Attagene cis-factorial transcription factor reporter; actives raise or lower the signal
# Chain of CCAAT/enhancer-binding protein beta (Homo sapiens) (P17676 whole entry, looked up): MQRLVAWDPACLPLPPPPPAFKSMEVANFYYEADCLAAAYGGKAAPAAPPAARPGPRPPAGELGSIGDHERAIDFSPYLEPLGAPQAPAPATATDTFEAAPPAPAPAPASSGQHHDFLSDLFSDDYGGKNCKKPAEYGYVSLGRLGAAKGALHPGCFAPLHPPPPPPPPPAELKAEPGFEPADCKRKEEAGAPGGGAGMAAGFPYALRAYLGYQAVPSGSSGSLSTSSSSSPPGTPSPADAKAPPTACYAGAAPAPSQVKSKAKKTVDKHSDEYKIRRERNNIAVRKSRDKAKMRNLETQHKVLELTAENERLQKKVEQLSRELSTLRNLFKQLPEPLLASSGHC
# Method in brief: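 Transiently transfected HepG2 (MRTU library, endogenous TF-driven promoters); 24 h dosing; total RNA → oligo(dT) RT → PCR → 6-FAM primer extension → HpaI digest → CE; fit bidirectionally vs DMSO.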
# [2] = ATG_CMV_CIS: Attagene CIS-FACTORIAL HepG2 Assay for human CMV (Internal Marker) (AID 2282928); conditions: HepG2 CMV promoter reporter, transcription factor profiling; actives raise or lower the signal;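 further: endpoint acts as a background internal control marker rather than a target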
# Method in brief: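 Cell system: HepG2, transiently transfected multiple reporter units under cis promoters. Exposure: 24 h. Detection: RT-PCR, FAM labeling, HpaI digestion, capillary electrophoresis. Analysis: bidirectional, DMSO baseline.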
# [3] = molecular target: Aryl hydrocarbon receptor (Homo sapiens) (UniProt P35869); test: ATG_Ahr_CIS: Attagene CIS-FACTORIAL HepG2 Assay for human Aryl Hydrocarbon Receptor (Ahr) (AID 2282930); conditions: HepG2 AhR cis-factorial reporter transcription; actives raise or lower the signal
# Chain of Aryl hydrocarbon receptor (Homo sapiens) (P35869 whole entry, looked up): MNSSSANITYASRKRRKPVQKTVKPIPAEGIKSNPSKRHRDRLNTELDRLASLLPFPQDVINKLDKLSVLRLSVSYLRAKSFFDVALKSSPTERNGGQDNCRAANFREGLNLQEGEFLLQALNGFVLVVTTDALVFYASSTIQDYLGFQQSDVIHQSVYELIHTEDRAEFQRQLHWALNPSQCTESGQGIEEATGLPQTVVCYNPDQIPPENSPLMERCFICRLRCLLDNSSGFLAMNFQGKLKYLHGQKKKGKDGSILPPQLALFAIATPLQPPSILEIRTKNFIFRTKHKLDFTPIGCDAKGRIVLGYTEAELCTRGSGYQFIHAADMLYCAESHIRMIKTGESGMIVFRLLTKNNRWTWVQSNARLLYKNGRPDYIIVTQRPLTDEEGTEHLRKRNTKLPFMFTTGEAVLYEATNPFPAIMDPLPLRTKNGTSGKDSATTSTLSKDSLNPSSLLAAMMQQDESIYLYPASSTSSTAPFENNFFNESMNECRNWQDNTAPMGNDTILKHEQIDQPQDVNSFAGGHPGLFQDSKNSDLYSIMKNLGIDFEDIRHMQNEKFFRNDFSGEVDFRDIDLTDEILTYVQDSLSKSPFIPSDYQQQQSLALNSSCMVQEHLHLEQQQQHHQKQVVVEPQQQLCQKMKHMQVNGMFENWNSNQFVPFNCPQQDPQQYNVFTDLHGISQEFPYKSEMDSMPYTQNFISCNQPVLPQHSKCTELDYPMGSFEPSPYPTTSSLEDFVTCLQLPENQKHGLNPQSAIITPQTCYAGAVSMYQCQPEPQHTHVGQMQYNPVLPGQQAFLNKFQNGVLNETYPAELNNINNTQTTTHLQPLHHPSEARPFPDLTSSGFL
# Method in brief: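 Read-out: reporter mRNA quantified by RT-PCR with fluorescent primer extension and capillary electrophoresis. Human HepG2 liver cells carried transfected cis-promoter reporter units and were exposed to chemical for 24 h; gain or loss fitted relative to DMSO.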
# [4] = ATG_EGR_CIS: Attagene CIS-FACTORIAL HepG2 Assay for human Early Growth Response 1 (EGR1) (AID 2282938); conditions: HepG2 Attagene CIS-FACTORIAL EGR reporter mRNA; actives raise or lower the signal
# Method in brief: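 HepG2 cells transiently transfected with cis-element-driven multiplexed reporter units, dosed for 24 h. EGR1-element reporter mRNA quantified by RT-PCR, 6-FAM labelling, HpaI digestion and capillary electrophoresis; bidirectional fit versus DMSO.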
# [5] = ATG_ISRE_CIS: Attagene CIS-FACTORIAL HepG2 Assay for human Interferon Regulatory Factor 1 (IRF1) binding to an Interferon-Stimulated Response Element (ISRE) (AID 2282948); conditions: HepG2 ISRE cis-reporter (Attagene), mRNA transcription readout; actives raise or lower the signal
# Method in brief: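 Quantitation relies on labelled RT-PCR fragments separated by capillary electrophoresis. Human HepG2 cells bearing cis-promoter reporter constructs were treated 24 h; DMSO served as baseline for bidirectional fitting.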
# [6] = molecular target: Hypoxia-inducible factor 1-alpha (Homo sapiens) (UniProt Q16665); test: ATG_HIF1a_CIS: Attagene CIS-FACTORIAL HepG2 Assay for human Hypoxia Inducible Factor 1 (HIF1A) (AID 2282951); conditions: HepG2 Attagene cis-factorial HIF1a reporter transcription; actives raise or lower the signal
# Chain of Hypoxia-inducible factor 1-alpha (Homo sapiens) (Q16665 whole entry, looked up): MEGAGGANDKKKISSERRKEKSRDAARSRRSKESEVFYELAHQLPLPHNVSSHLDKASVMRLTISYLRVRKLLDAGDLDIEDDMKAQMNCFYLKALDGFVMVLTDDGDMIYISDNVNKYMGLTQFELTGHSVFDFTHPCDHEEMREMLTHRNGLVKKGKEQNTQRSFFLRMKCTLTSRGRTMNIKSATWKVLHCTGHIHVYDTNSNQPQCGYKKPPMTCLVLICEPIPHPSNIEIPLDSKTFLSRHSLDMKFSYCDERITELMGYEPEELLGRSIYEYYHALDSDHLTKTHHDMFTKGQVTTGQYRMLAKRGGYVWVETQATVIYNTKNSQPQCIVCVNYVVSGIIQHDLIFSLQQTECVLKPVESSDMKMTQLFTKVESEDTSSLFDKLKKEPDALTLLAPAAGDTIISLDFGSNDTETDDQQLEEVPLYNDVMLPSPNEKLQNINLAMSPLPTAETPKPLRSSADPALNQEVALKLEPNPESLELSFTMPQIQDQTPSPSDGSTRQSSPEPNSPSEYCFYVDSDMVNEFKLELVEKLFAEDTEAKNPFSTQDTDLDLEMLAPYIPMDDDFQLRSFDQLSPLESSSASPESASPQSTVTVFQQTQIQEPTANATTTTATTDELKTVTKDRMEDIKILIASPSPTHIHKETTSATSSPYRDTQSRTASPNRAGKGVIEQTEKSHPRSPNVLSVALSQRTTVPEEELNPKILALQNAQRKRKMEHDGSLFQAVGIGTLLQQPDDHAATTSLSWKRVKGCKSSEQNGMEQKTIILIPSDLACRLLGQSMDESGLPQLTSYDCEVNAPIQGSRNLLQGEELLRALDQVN
# Method in brief: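 HepG2 cells transiently transfected with multiple cis-regulated reporter transcription units measure endogenous transcription factor activity. After 24 h exposure, reporter mRNA is quantified by RT-PCR with 6-FAM labelling, HpaI digestion and capillary electrophoresis. Bidirectional fitting against DMSO.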
# [7] = molecular target: Heat shock factor protein 1 (Homo sapiens) (UniProt Q00613); test: ATG_HSE_CIS: Attagene CIS-FACTORIAL HepG2 Assay for human Heat Shock Transcription Factor 1 (HSE) (AID 2282953); conditions: HepG2 HSE cis-reporter, Attagene RNA transcription; actives raise or lower the signal
# Chain of Heat shock factor protein 1 (Homo sapiens) (Q00613 whole entry, looked up): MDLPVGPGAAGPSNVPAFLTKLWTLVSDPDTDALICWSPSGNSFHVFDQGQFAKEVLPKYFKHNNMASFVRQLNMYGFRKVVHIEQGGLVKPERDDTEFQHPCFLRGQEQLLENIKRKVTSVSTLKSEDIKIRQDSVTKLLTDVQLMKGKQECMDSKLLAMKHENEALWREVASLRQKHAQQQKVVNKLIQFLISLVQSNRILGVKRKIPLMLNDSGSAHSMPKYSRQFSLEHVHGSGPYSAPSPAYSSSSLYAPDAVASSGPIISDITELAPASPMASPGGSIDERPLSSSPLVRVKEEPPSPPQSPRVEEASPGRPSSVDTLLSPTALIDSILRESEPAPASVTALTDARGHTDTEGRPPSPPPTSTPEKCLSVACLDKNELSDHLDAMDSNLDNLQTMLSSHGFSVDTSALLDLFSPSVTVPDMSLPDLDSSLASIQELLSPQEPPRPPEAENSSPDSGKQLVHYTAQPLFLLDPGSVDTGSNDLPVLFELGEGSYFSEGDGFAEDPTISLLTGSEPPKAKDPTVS
# Method in brief: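 After a 24 h incubation with test chemical, transfected HepG2 cells were harvested for RNA; reporter transcripts were measured by RT-PCR and capillary electrophoresis. Values reflect gain or loss of signal relative to DMSO.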
# [8] = ATG_TAL_CIS: Attagene CIS-FACTORIAL HepG2 Assay for human TAL Basal Promoter (AID 2282966); conditions: HepG2 Attagene cis-factorial TAL promoter reporter; actives raise or lower the signal;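 further: background control endpoint measuring basal TAL promoter reporter mRNA not a specific factor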
# Method in brief: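 Readout: reporter mRNA, fluorescence by CE. System: HepG2, transient multi-reporter transfection, endogenous TF activity. Exposure: 24 h. Analysis: bidirectional, DMSO-normalized; background control.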
# [9] = molecular target: X-box-binding protein 1 (Homo sapiens) (UniProt P17861); test: ATG_Xbp1_CIS: Attagene CIS-FACTORIAL HepG2 Assay for human X-box Binding Protein 1 (XBP1) (AID 2282972); conditions: HepG2 XBP1 cis-element reporter, Attagene multiplex; actives raise or lower the signal
# Chain of X-box-binding protein 1 (Homo sapiens) (P17861 whole entry, looked up): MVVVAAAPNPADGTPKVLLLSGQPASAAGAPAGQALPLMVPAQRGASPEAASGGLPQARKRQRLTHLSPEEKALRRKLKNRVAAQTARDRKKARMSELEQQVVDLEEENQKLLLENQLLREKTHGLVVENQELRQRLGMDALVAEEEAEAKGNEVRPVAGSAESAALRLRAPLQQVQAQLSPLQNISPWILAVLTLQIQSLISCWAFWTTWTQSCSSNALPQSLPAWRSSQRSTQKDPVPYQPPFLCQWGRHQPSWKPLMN
# Method in brief: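 After a 24-hour chemical exposure of HepG2 cells carrying cis-regulated reporters, reporter mRNA levels are assessed. Quantification uses RT-PCR, 6-FAM labelling and capillary electrophoresis. Gain- or loss-of-signal is fitted against DMSO.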
# [10] = molecular target: Transcriptional activator Myb (Homo sapiens) (UniProt P10242); test: ATG_Myb_CIS: Attagene CIS-FACTORIAL HepG2 Assay for human Myeloblastosis (Myb) Proto-Oncogene Transcription Factor (AID 2282986); conditions: HepG2 Attagene CIS-FACTORIAL Myb reporter transcription; actives raise or lower the signal
# Chain of Transcriptional activator Myb (Homo sapiens) (P10242 whole entry, looked up): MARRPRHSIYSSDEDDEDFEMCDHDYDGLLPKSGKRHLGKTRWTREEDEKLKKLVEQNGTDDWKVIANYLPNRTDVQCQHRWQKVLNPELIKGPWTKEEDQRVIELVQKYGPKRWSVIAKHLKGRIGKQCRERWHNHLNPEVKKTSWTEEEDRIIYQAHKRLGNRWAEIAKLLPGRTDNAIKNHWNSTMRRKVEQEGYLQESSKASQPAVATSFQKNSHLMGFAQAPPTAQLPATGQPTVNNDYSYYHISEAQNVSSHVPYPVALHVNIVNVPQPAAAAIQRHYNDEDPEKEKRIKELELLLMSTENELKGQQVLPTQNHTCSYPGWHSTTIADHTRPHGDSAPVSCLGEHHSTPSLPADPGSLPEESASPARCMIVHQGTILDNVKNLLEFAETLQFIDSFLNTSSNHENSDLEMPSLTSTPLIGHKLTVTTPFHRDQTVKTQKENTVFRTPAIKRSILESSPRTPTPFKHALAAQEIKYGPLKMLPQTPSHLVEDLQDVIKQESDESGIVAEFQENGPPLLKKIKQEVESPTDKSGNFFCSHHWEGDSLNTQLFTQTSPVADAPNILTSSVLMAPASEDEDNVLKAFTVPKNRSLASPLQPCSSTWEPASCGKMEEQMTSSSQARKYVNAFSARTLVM
# Method in brief: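 Transiently transfected HepG2 cells carrying a multiplexed cis-promoter reporter set report endogenous Myb activity after 24 h compound exposure. Reporter mRNA is read by RT-PCR with capillary electrophoresis of fluorescent products, fitted bidirectionally against DMSO.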
# [11] = molecular target: Nuclear respiratory factor 1 (Homo sapiens) (UniProt Q16656); test: ATG_NRF1_CIS: Attagene CIS-FACTORIAL HepG2 Assay for human Nuclear Respiratory Factor 1 (NRF1) Orphan Gene (AID 2282987); conditions: HepG2 NRF1 cis-element reporter, Attagene multiplex; actives raise or lower the signal
# Chain of Nuclear respiratory factor 1 (Homo sapiens) (Q16656 whole entry, looked up): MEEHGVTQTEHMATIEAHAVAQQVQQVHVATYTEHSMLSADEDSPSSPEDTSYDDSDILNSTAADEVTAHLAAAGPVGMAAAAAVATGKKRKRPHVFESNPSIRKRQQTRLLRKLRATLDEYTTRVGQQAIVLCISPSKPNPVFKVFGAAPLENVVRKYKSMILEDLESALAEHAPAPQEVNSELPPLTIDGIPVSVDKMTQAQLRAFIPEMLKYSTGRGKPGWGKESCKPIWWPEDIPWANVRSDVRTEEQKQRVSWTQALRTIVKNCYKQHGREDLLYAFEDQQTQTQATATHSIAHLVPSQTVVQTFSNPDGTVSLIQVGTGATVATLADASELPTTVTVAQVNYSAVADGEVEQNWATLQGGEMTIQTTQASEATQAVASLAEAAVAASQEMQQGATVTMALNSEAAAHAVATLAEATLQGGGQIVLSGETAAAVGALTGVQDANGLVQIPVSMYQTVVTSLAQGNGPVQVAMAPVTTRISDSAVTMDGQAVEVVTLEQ
# Method in brief: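 HepG2 cells transiently transfected with multiple cis-regulated reporter units, exposed 24 h. Reporter mRNAs measured by RT-PCR, fluorescent labelling, HpaI digestion and capillary electrophoresis; bidirectional fitting against DMSO.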
# [12] = ATG_NFI_CIS: Attagene CIS-FACTORIAL HepG2 Assay for human Nuclear Factor I (NFI) (AID 2282989); conditions: HepG2 cis-regulatory reporter, NFI response element transcription; actives raise or lower the signal
# Method in brief: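 After transient transfection of HepG2 with cis-promoter reporter constructs and 24 h dosing, RNA is reverse-transcribed, amplified, 6-FAM end-labelled and HpaI-digested before capillary analysis. Bidirectional curve fitting against DMSO.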
# [13] = ATG_NRF2_ARE_CIS: Attagene CIS-FACTORIAL HepG2 Assay for human Nuclear Factor Erythroid 2 Related Factor 2 (NFR2) response to Antioxidant Response Elements (ARE) (AID 2282992); conditions: HepG2 Attagene ARE/NRF2 reporter, transcription factor activity; actives raise or lower the signal
# Method in brief: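 Cis-factorial assay: transfected HepG2 reporter library, 24 h dosing, mRNA readout via RT-PCR/CE; DMSO-referenced bidirectional analysis.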
# [14] = ATG_Oct_MLP_CIS: Attagene CIS-FACTORIAL HepG2 Assay for human Octamer-Binding Transcription Factor (Oct) (AID 2282993); conditions: HepG2 Attagene cis-factorial Oct reporter, mRNA; actives raise or lower the signal
# Method in brief: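 Cells of the HepG2 line express promoter-controlled reporter sequences whose mRNA levels, after 24 h treatment, are measured by RT-PCR and capillary electrophoresis. Increases and decreases are scored relative to DMSO.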
# [15] = molecular target: Cellular tumor antigen p53 (Homo sapiens) (UniProt P04637); test: ATG_p53_CIS: Attagene CIS-FACTORIAL HepG2 Assay for human p53 Transcription Factor (AID 2282994); conditions: HepG2 p53 cis-element reporter, Attagene mRNA; actives raise or lower the signal
# Chain of Cellular tumor antigen p53 (Homo sapiens) (P04637 whole entry, looked up): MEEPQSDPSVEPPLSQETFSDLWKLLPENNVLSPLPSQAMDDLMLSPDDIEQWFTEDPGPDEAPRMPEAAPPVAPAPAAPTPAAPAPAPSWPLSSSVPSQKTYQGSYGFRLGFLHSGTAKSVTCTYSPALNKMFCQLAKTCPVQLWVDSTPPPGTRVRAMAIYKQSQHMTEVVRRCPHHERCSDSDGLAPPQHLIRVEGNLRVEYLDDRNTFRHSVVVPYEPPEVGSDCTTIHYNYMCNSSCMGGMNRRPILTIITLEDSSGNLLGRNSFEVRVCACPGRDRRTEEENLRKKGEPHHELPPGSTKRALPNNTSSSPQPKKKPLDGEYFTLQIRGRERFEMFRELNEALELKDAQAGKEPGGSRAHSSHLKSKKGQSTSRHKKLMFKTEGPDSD
# Method in brief: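 Using HepG2 hepatoma cells carrying cis-acting multiplexed reporters, mRNA induction is detected after a 24 h exposure. Gain- and loss-of-signal responses are fitted relative to DMSO-treated cells.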
# [16] = ATG_XTT_Cytotoxicity: Cytotoxicity Assessment in the Attagene TRANS-FACTORIAL HepG2 Assay (AID 2283584; active means hit-call score of the fitted dose curve at least 0.9, where 1 is the maximum)
# Method in brief: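 Transfect HepG2 with GAL4-UAS reporter units, dose compound, incubate 24 h, then measure viable cell number by XTT. Fit concentration response against DMSO baseline.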
# [17] = ATG_AP_1_CIS: Attagene CIS-FACTORIAL HepG2 Assay for human Activator Protein 1 (AP-1) (AID 2282931); conditions: HepG2 Attagene cis-factorial AP-1 reporter mRNA; actives raise or lower the signal
# Method in brief: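 HepG2 cells transiently transfected with cis-element-driven reporter transcription units, dosed for 24 hours. Reporter mRNA measured by RT-PCR, 6-FAM labelling, HpaI digestion and capillary electrophoresis. Bidirectional fitting against DMSO baseline.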
# [18] = ATG_M_06_CIS: Attagene CIS-FACTORIAL HepG2 Assay for M06 Transcription Factor (Internal Marker) (AID 2282950); conditions: HepG2 Attagene CIS-FACTORIAL M06 internal marker reporter; actives raise or lower the signal
# Method in brief: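 Fluorescence-labelled RT-PCR products from cis-promoter reporter units, cut with HpaI and resolved by capillary electrophoresis, give the signal. Cells are human HepG2, dosed for 24 h. Serves as background control, fitted relative to DMSO.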
# [19] = ATG_VDRE_CIS: Attagene CIS-FACTORIAL HepG2 Assay for human Vitamin D Receptor Element (VDRE) (AID 2282968); conditions: HepG2 VDRE cis-reporter transcription, actives raise or lower the signal
# Method in brief: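 Cell-based multiplexed reporter format in human liver HepG2 cells, 24 h post-dose. Fluorescence from capillary electrophoresis of reporter cDNA gives the signal, with DMSO as negative control and baseline.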
smiles,measurement,setting,value
CC(Cc1ccc(C(C)(C)C)cc1)CN1C[C@@H](C)O[C@@H](C)C1 (stereo not given in full),outcome,[1],inactive
same,AC50,[2],38.6 µM (active)
same,AC50,[3],33.4 µM (active)
same,outcome,[4],inactive
same,outcome,[5],inactive
same,outcome,[6],inactive
same,outcome,[7],inactive
same,outcome,[8],inactive
same,outcome,[9],inactive
same,outcome,[10],inactive
same,outcome,[11],inactive
same,outcome,[12],inactive
same,AC50,[13],35.9 µM (active)
same,outcome,[14],inactive
same,outcome,[15],inactive
same,outcome,[16],inactive
CC(C)CCCCCCCOC(=O)c1ccccc1C(=O)OCCCCCCCC(C)C,outcome,[1],inactive
same,outcome,[2],inactive
same,outcome,[3],inactive
same,outcome,[17],inactive
same,outcome,[4],inactive
same,outcome,[18],inactive
same,outcome,[6],inactive
same,outcome,[7],inactive
same,outcome,[8],inactive
same,outcome,[19],inactive
same,outcome,[9],inactive
same,outcome,[10],inactive
same,outcome,[11],inactive
same,outcome,[12],inactive
same,outcome,[13],inactive
same,outcome,[14],inactive
same,outcome,[15],inactive
same,outcome,[16],inactive
O=P(O)(Oc1ccccc1)Oc1ccccc1,outcome,[1],inactive
same,outcome,[2],inactive
same,outcome,[3],inactive
same,outcome,[17],inactive
same,outcome,[4],inactive
same,outcome,[5],inactive
same,outcome,[18],inactive
same,outcome,[6],inactive
same,outcome,[7],inactive
same,outcome,[8],inactive
same,outcome,[19],inactive
same,outcome,[9],inactive
same,outcome,[10],inactive
same,outcome,[11],inactive
same,outcome,[12],inactive
same,outcome,[13],inactive
same,outcome,[14],inactive
same,outcome,[15],inactive
same,outcome,[16],inactive
CCCCCc1cc(O)cc(O)c1,outcome,[1],inactive
same,outcome,[2],inactive
same,outcome,[3],inactive
same,outcome,[17],inactive
same,AC50,[4],100 µM (active)
same,outcome,[5],inactive
same,AC50,[6],100 µM (active)
same,outcome,[7],inactive
same,AC50,[19],16 µM (active)
same,AC50,[9],51.7 µM (active)
same,outcome,[10],inactive
same,outcome,[11],inactive
same,outcome,[12],inactive
same,AC50,[13],43.5 µM (active)
same,AC50,[14],60.8 µM (active)
same,outcome,[15],inactive
same,outcome,[16],inactive
CCC(C)c1cc([N+](=O)[O-])cc([N+](=O)[O-])c1OC(=O)C=C(C)C (stereo not given),AC50,[1],100 µM (active)
same,outcome,[2],inactive
same,outcome,[3],inactive
same,AC50,[17],25.1 µM (active)
same,AC50,[5],141 µM (active)
same,outcome,[18],inactive
same,outcome,[6],inactive
same,AC50,[7],25.8 µM (active)
same,outcome,[8],inactive
same,AC50,[19],0.86 µM (active)
same,AC50,[9],27.2 µM (active)
same,outcome,[10],inactive
same,outcome,[11],inactive
same,AC50,[12],25.5 µM (active)
same,AC50,[13],3.47 µM (active)
same,AC50,[14],25.8 µM (active)
same,AC50,[15],48.3 µM (active)
same,outcome,[16],inactive
C#CC1(O)CCCCC1,outcome,[1],inactive
same,outcome,[2],inactive
same,outcome,[3],inactive
same,outcome,[5],inactive
same,outcome,[18],inactive
same,outcome,[6],inactive
same,outcome,[7],inactive
same,outcome,[8],inactive
same,outcome,[9],inactive
same,outcome,[10],inactive
same,outcome,[11],inactive
same,outcome,[12],inactive
same,outcome,[13],inactive
same,outcome,[14],inactive
same,outcome,[15],inactive
same,outcome,[16],inactive
Nc1ccc([N+](=O)[O-])cc1N,outcome,[1],inactive
same,outcome,[2],inactive
same,AC50,[3],24.7 µM (active)
same,outcome,[4],inactive
same,outcome,[6],inactive
same,outcome,[7],inactive
same,outcome,[8],inactive
same,outcome,[19],inactive
same,outcome,[9],inactive
same,outcome,[10],inactive
same,outcome,[11],inactive
same,outcome,[12],inactive
same,AC50,[13],7.53 µM (active)
same,outcome,[14],inactive
same,outcome,[15],inactive
same,outcome,[16],inactive
